FLuc counter: inhibits or activates purified firefly luciferase, miR-21 counter-screen; P08659; purified FLuc, Km substrates, luminescence inhibition; Potency, µM (titrated, usually from 57.5 µM), most hits filed as inhibitors; 6.9% of 360,000 active; AID 588342; note: nearly all actives have a fitted effect of over 55% in size
Target sequence (P08659 whole entry, looked up): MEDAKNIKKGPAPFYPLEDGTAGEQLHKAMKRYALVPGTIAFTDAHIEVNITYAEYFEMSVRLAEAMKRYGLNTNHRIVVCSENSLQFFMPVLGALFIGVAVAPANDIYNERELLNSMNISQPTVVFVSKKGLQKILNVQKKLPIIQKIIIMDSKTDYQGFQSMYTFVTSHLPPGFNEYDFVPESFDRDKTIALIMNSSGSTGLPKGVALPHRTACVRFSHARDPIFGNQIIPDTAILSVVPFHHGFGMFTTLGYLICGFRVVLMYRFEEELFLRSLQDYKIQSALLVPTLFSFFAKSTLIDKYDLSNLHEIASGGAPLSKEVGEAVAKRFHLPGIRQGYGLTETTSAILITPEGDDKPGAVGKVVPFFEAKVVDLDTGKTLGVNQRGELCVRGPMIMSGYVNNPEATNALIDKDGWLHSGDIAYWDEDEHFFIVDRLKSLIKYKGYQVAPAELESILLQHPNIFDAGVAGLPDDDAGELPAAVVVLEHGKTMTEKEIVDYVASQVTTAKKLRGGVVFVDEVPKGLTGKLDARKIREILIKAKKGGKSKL
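Biochemical qHTS of compounds, final roughly 60 µM downward over six points, against 10 nM purified firefly luciferase using Km concentrations of substrates (10 uM D-luciferin, 10 uM ATP) in Tris acetate pH 7.5 buffer; luminescence output.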
ELG1 genotox: inducers of genotoxicity in HEK293T ELG1-luciferase cells; HEK293T ELG1-luciferase reporter, luminescence, 16 h; Potency, µM (highest dose often 46 µM), hits mostly activators; 1.3% of 330,000 active; note: nearly all actives have a fitted effect of over 60% in size
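Luminescence read-out: rising ELG1-luciferase signal, reflecting elevated ELG1 protein under genetic stress, flags genotoxic compounds. Cells were treated for 16 hr at 37 °C before ONE-Glo detection.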
NPC1 promoter act: NPC1 promoter activation. Huh7 NPC1 promoter luciferase reporter, 24 h. Potency, µM (titrated, usually from 9.22 µM), usual class: activators. 2.4% of 320,000 active; note: nearly all actives have a fitted effect of over 60% in size
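Huh7 cells stably carrying NPC1 promoter–luciferase, plated in Opti-MEM with 10% FBS for 2 h, were exposed to compound in DMSO for 24 h at 37 °C; luciferase reagent was added for 10 min and luminescence read.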
SMN2 splice enh: increases expression of the SMN2 splice variant | HEK293 SMN2-luciferase splicing reporter, luminescence, 30-36 h | 2.8% of 210,000 active | Potency, µM (top dose mostly 46.1 µM), hits mostly activators; note: nearly all actives have a fitted effect of over 55% in size
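qHTS luciferase splicing reporter: luminescence rises when SMN2 exon 7 is included in transfected HEK293 cells. Compound exposure lasted 30-36 h at 37C, with 4.5 mM final sodium butyrate as control, followed by a ONE-Glo read.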
Rab9 prom act: Rab9 promoter activation; Huh7 Rab9 promoter-luciferase reporter, luminescence, 24 h; Potency, µM (highest dose often 9.22 µM), usual class: activators; 2.8% of 320,000 active; AID 485297; note: nearly all actives have a fitted effect of over 60% in size
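Huh7 cells stably carrying a Rab9 promoter-luciferase reporter, 1500 cells per well in OP-MEM I with 10% FBS, treated with compound 24 hours at 37C. Luciferase activity read by luminescence after 10 minutes with Amplite reagent.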
Numbers stand for hits; n = inactive; u = inconclusive; x = no result shown; [ ] = another dose, or the depositor's remark. An excerpt weighted towards active compounds, which were near 7.5% of everything screened. Calls come from the whole dose curve; as a rule, active = well fitted curve in the direction sought with a large enough effect; inconclusive = small, poorly fitted or top-dose-only effect, or another doubt; inactive = no such curve, though single readings can be large; an effect the other way counts as inactive or inconclusive.

SMILES | FLuc counter | ELG1 genotox | NPC1 promoter act | SMN2 splice enh | Rab9 prom act
Fc1ccccc1SCc1nnc(-c2ccccc2Br)o1 | 0.95µM | 2.9µM | 0.71µM | 2.8µM | 0.35µM
CC(OC(=O)c1ccc2ncsc2c1)C(=O)N(C)C1CCCCC1 (configuration not stated) | x | n | n | x | n
CC(=O)c1ccc(OCc2cc(C(=O)NC(C)Cc3ccccn3)no2)cc1 (configuration not stated) | n | n | n | x | n
O=S(=O)(O)c1cc(N=Nc2cccc3ccccc23)c(O)c2ncccc12 | x | x | x | n[9.22 µM] | x
Cc1ccnc(NS(=O)(=O)c2ccc(NC(=O)c3cc(=O)c4ccc(C)c(C)c4o3)cc2)n1 | n | x | x | n | x
COc1cc(C(=O)Nc2nc(C)cc(C)n2)cc(OC)c1OC | n | n | n | x | n
Cc1cc(C)cc(NC(=O)N2CCC(CN3CCc4ccccc4C3)CC2)c1 | n | x | x | x | x
Cc1cc(CNC(=O)c2ccc3nc(Cc4ccccc4F)oc3c2)nn1C | 11µM | u | 2.8µM | x | 3.2µM
CCn1c(SCC(=O)NC(=O)Nc2ccc3c(c2)OCCO3)nnc1-c1cccs1 | 19µM | n | n | n | n
Cc1ccc(-c2ocnc2C(=O)Nc2ccccc2NC(=O)c2ccccn2)cc1 | 15µM | n | n | x | n
O=C(Nc1ccc(Cl)c(Cl)c1)C1CCCCC1 | u | n | n | x | n
O=[N+]([O-])c1cccc(-c2nnc(-c3ccccc3)o2)c1 | 15µM | u | 2.8µM | 20µM | 2.2µM
CC(=O)c1ccc(NS(=O)(=O)c2ccc(N/C=C/C(=O)c3ccc(F)cc3)cc2)cc1 | u | n | n | x | n
C=CCC(C(=O)NC(C)c1ccccc1)C(=O)NC(C)c1ccccc1 (configuration not stated) | n | n | n | x | n
Cc1cc(OC(=O)c2ccccc2Br)cc(=O)n1C | 21µM | n | n | n | n
CCN(C(=O)Cn1nc(C)c([N+](=O)[O-])c1C)C1CCS(=O)(=O)C1 (configuration not stated) | n | n | n | x | n
CC(C)(C)OC(=O)NCCCC1=CC2=CC(=O)C(C)(OC(=O)c3cnc4ccccc4n3)C(=O)C2=CO1 (configuration not stated) | x | x | x | n | x
CCCCCc1nnc(NC(=O)C2CCCO2)s1 (configuration not stated) | u | 13µM | n | u | u
Cc1c(C(=O)OCCOc2ccccc2)[nH]c2c1C(=O)CC(c1ccccc1Cl)C2 (configuration not stated) | n | x | x | n | x
CSc1nsc(/C=C/Nc2ccc(C)cc2)c1C#N | 1.3µM | x | x | u | x
Cc1nn(C)cc1/C=C/C(=O)c1ccc(O)cc1 | 13.5µM | 20.6µM | u | n[1.84 µM] | u
CCN1C(=O)N/C(=C/c2cc(C)n(Cc3ccccc3)c2C)C1=O | 3.4µM | n | u | n | u
CCC(C)NC(=O)CSc1c2c(nc3cc(Cl)ccc13)CCCC2 (configuration not stated) | n | x | x | n | x
O=C(NC1CCCCC1)c1cc(C2CC2)nn1-c1ccccc1 | x | n | n | x | n
CCOc1ccc(-n2nc(CO)c(C(=O)NCc3cccs3)n2)cc1 | 19µM | x | x | n | x
SMILES | FLuc counter | ELG1 genotox | NPC1 promoter act | SMN2 splice enh | Rab9 prom act
CC(C)(C)NC(=O)C(=O)N/N=C/c1ccc(Br)cc1 | u | n | n | n | n
Cc1ccc(Cn2nc(C)cc2C(=O)Nc2ccccc2Cl)cc1 | 12µM | 23µM | u | x | 2.5µM
CCCSCCCNC(=O)c1ccc2c(c1)nc1n2CCCCC1 | 15.1µM | x | x | x | x
O=C(c1cc(-c2cccs2)on1)N1CCN(c2ccccc2)CC1 | 17µM | n | n | n | n
CCOc1ccc2nc(NC(=O)C(CC)Sc3nc(C)cc(=O)[nH]3)sc2c1 (configuration not stated) | 24µM | u | n | n | u
Cc1ccc(N2CCN(c3c(CN4CCCC4)c(=O)oc4ccccc34)CC2)c(C)c1 | n | x | x | n | x
CNS(=O)(=O)c1ccc(NCC2COc3ccccc3O2)c([N+](=O)[O-])c1 (configuration not stated) | n | n | n | n | n
Cc1ccc(-c2cc(C(=O)O)c3cc(Br)ccc3n2)s1 | 2.4µM | n | u | x | n
COc1cccc(/C=N/Nc2nc(Nc3ccccc3)nc(-n3nc(C)cc3C)n2)c1O | 6.01µM | n | n | n | n
CCC(=O)N1CCc2cc(Br)cc(S(=O)(=O)N3CCCC(C(=O)Nc4cccc(F)c4)C3)c21 (configuration not stated) | n | x | x | n | x
N#Cc1c(NC(=O)CCCC(=O)O)sc2c1CCCCC2 | 2.1µM | u | u | 1.3µM | u
Cc1nn(-c2ccccc2Cl)c(Cl)c1/C=N/Nc1cccc(C(=O)O)c1 | 0.12µM | u | u | 0.071µM | 0.035µM
Cc1nc(N/N=C\c2ccc3c(c2)OCO3)sc1C | 1.9µM | u | 1.6µM | x | 0.32µM
CCc1ccc(OCC(=O)NCc2ccco2)c(Br)c1 | 9.53µM | u | u | n | u
CCOC(=O)c1sc(NC(=O)C2CC2)cc1C | u | n | n | n | n
Fc1cccc(Cl)c1-c1nnc2ccc3ccccc3n12 | 19µM | n | n | n | n
c1ccc(-c2cnnc(N3CCCCC3)n2)cc1 | 10.7µM | u | 2.51µM | n | 1.41µM
COc1ccc(N2CCN(C(=O)C(CC(C)C)NS(=O)(=O)c3ccc4nc(C)sc4c3)CC2)cc1 (configuration not stated) | n | x | x | n | x
COc1ccc(NC(=O)C(C)n2nc(-c3cc(C)ccc3C)c3c(c2=O)CCCC3)cc1 (configuration not stated) | n | x | x | n | x
Cc1ccccc1-c1nc(-n2ccnc2)c2ccccc2n1 | x | x | x | n | x
CCc1ccc(C2CC(c3ccco3)=NN2S(C)(=O)=O)cc1 (configuration not stated) | 1.3µM | u | 0.45µM | 0.5µM | 0.32µM
CC(C)(C)c1ccc(C(=O)NC2(C(F)(F)F)C(=O)Nc3c2c(=O)[nH]c(=O)n3-c2ccccc2)cc1 (configuration not stated) | u | x | x | n | x
Cc1nn2c(-c3ccco3)ccnc2c1-c1ccc(Cl)cc1 | 5.4µM | x | x | n | x
CC(CC(=O)O)(CC(=O)O)C(=O)O | x | x | x | n[9.22 µM] | x
CCCOc1ccc(/C=N/O)cc1 | u | n | n | n | n
SMILES | FLuc counter | ELG1 genotox | NPC1 promoter act | SMN2 splice enh | Rab9 prom act
CN(C)c1ccc(/C=C/c2ccc3c4ccccc4ccc3[n+]2-c2ccccc2)cc1 | 27µM | n | n | n | n
O=C(c1cc(C2CC2)nc2ccc(Br)cc12)N1N=C(C(F)F)CC1(O)C(F)F (configuration not stated) | n | n | n | n | n
COc1cc(Cl)ccc1OCc1cc(C(=O)N(C)CC2CCCCO2)no1 (configuration not stated) | 19µM | u | 3.5µM | x | 4µM
COc1ccc(CCC(=O)NCc2ccc3c(c2)CCN3C(=O)c2ccc(Cl)cc2)cc1 | n | x | x | x | x
COc1ccccc1NC(=S)N/N=C/c1cccc(C)c1 | n | n | n | u | n
N#Cc1cccc(CS(=O)(=O)c2nc3ccccc3s2)c1 | x | x | x | n | x
C(=C/c1nccc2c1[nH]c1ccccc12)/c1ccc2c(c1)OCO2 | 3µM | u | u | n | n
CCS(=O)(=O)N1Cc2ccccc2CC1C(=O)Nc1nc2ccccc2s1 (configuration not stated) | 5.4µM | 2.3µM | n | n | n
Clc1ccc(-c2noc(/C=C/c3ccccc3)n2)cc1 | u | u | n | x | n
COCc1cc(=O)n2c(-c3ccccc3OC)n[nH]c2n1 | n | n | n | n | n
COC(=O)c1ccc(Nc2ncnc3c2cnn3-c2ccccc2)cc1 | n | x | x | x | x
